Results from PubChem BioAssay AID1259415 (National Center for Advancing Translational Sciences (NCATS), 2018).
Screen size: about 410,000 compounds; about 18,000 (4.4%) were called active. Roughly 7% stayed inconclusive and do not appear here. Only a selection was taken, and actives are over-represented in it overall. Values without a mark were called inactive. Cut-off read from the data, not from the text of the source: active = activity change below about -60%; inconclusive = no clear call, values can overlap the other calls; inactive = above about -39%.

Assay: qHTS Assay for inhibitors of the human cytomegalovirus (HCMV)
Conditions: HFF cells, HCMV-luciferase reporter, 72 h; at 57.5 µM; hits give low values
Description: NCGC Assay Overview: Infection with human cytomegalovirus (HCMV) continues to pose significant threats for pregnant women and immunocompromised hosts. HCMV causes serious morbidity and mortality in transplant recipients, and congenital HCMV is the leading infectious cause of mental retardation and deafness in children. In the 1990s, the annual costs associated with the disease burden of congenital CMV were estimated at around $2 billion. A HCMV vaccine is not available yet and HCMV therapies result in intolerable side effects and emergence of drug resistant viruses. […] Towards this goal we have developed and characterized a luciferase HCMV reporter that was initially used in 96 well plates and then optimized to 1536-well plates for utilization in screening of the MLSMR collection, the NGCG diversity collection and the NCGC Pharmaceutical Collection of approved and investigational drugs.
NCGC Assay Protocol Summary:
This is a cell-based assay for HCMV inhibition in HFFs cells. The screening used 2 compound doses and the HCMV-luciferase at MOI of 1 PFU/cell. Cells were treated and infected with HCMV. At 72 h post infection cell lysates were collected and luciferase activity was determined using the Glomax-Multi + Detection System (Promega, Madison, WI). Data were normalized to the controls for basal activity (buffer only) and known HCMV inhibitors Salinmoycin.
1536-well assay protocol for the assay:
(1) Add 3 ul CMV/HFF cell culture. 1000 cells/well in DMEM nirmal media.
(2) Incubate 16 hr at 37C.
(3) Add 23 nl control compound, 10uM of Salinomycin.
(4) Add 23 nl compounds in DMSO solution.
(5) Add 3 ul CMV suspension. Final 1 puf/ul, Virus stock 2000pfu/ul
(6) Incubate 72 hrs at 37C.
(7) Add 4 ul OneGlo Luc Reagent.
(8) Incubate 5 min at room temperature.
% is set by controls: 0 for no effect and ±100 for the full control effect.

Row | Structure (SMILES) | activity change, negative = inhibition
1 | CC(=O)Nc1ccc(-c2ccnc3c2CC(C(=O)NC(C)C)O3)cc1 (centres undefined) | -16.6%
2 | Nc1ccc(C(=O)OCC(=O)NC2CCCc3ccccc32)cc1[N+](=O)[O-] (centres undefined) | -3.15%
3 | CCOc1ccc(-c2nnc3ccc(SC)nn23)cc1 | -19.6%
4 | CCn1cc(C(=O)NCc2ccc(C)cc2)c(=O)c2cc(S(=O)(=O)N3CCc4ccccc4C3)ccc21 | 7.01%
5 | CCOC(=O)C(C)Sc1nnc(CSc2nc3nc(C)cc(C)n3n2)o1 (centres undefined) | -27.1%
6 | COc1ccc(S[C@]2(c3nc(C)no3)CC(=O)N(C(=O)C3CC3)[C@@H]2c2ccc(OC)cc2)cc1 | -16.8%
7 | CCC1(C)CC(=O)c2c(ccc3oc(C(=O)Nc4ccc(C(C)=O)cc4)c(C)c23)O1 (centres undefined) | -8.87%
8 | CCOc1ccc(N(CC)C(=O)c2cc3c(=O)oc4ccccc4c3s2)cc1 | 5.06%
9 | CC1(C(=O)O)CCN1C(=O)/C=C/c1ccccc1 (centres undefined) | -1.81%
10 | Cc1ccc(Cl)cc1N1CCN(C(=O)c2cnc3c(-c4ccc(F)cc4)c(C)nn3c2C)CC1 | 7.36%
11 | Fc1ccc(-n2ncc3c(Nc4ccc(Oc5ccccc5)cc4)ncnc32)cc1 | -35.2%
12 | COc1ccc(C(=O)N2CCN(c3ncccn3)CC2)cc1S(=O)(=O)N1CCOCC1 | 63%
13 | Cc1cc(NC(=O)CCC(=O)N(c2cccc(F)c2)C(C(=O)NC2CCCC2)c2ccncc2)no1 (centres undefined) | -19.9%
14 | COc1ccccc1N(CC(=O)N1CCCCC1)S(=O)(=O)c1ccccc1 | -0.178%
15 | CCOc1ccc(OCC)c(NS(=O)(=O)c2ccc3[nH]c(=O)ccc3c2)c1 | 17.6%
16 | FC(F)(F)c1nc(-c2ccccc2)ncc1-c1nnnn1-c1ccccc1 | -66.2% (active)
17 | CCN(CC)c1nn2c(=O)c(C(=O)NCCc3ccccc3)cnc2s1 | 3.6%
18 | O=C(Nc1cc(C(F)(F)F)ccc1Cl)c1ccc2c(c1)CCN2S(=O)(=O)c1ccccc1 | -29.1%
19 | COc1ccccc1CNC(=O)CCCCn1c(=O)c2ccccc2n(CC(=O)Nc2cc(Cl)ccc2C)c1=O | -9.62%
20 | CC(C)(C)C1CCc2c(sc3nc(SCC(N)=O)nc(N)c23)C1 (centres undefined) | -100% (active)
21 | OCCN1CCN(c2ncnc3c2ncn3[C@H]2CN(Cc3ccco3)C[C@@H](CO)O2)CC1 | -21.8%
22 | O=C1CCC([N+](=O)[O-])C(c2ccccc2Br)N1 (centres undefined) | -6.17%

Row | Structure (SMILES) | activity change, negative = inhibition
23 | CCOC(=O)C(Cc1ccccc1)NC(=O)CCc1c(C)nc2c(c(C)nn2-c2ccc(C)c(C)c2)c1C (centres undefined) | 35.7%
24 | CCC(c1nnnn1C1CCCC1)N(Cc1cccs1)Cc1cc2cccc(C)c2[nH]c1=O (centres undefined) | -63.3% (active)
25 | Cc1[nH]c(N)nc(=S)c1CCCNc1ccccc1 | -99.8% (active)
26 | CC(=O)Nc1cc(C(=O)NCc2ccc(F)cc2)ccc1Sc1ccc(F)cc1 | -2.97%
27 | CCOC(=O)N1CCN(C(=O)C2CCN(S(=O)(=O)c3cc(Cl)ccc3OCC)CC2)CC1 | -87% (active)
28 | COc1ccc(NS(=O)(=O)c2cccc(C(=O)NCCc3ccc(S(N)(=O)=O)cc3)c2)cc1 | -1.91%
29 | CCOC(=O)CNC(=O)/C=C/c1c(Cl)cccc1Cl | -12.3%
30 | COC(=O)Cc1nnn2c1[C@H](C)[C@H](c1ccccc1[N+](=O)[O-])OCC2 | -4.47%
31 | Cc1ccc(C)c(OCCC(=O)Nc2cccc(S(=O)(=O)N3CCCC3)c2)c1 | -23.7%
32 | COc1ccc2cc(-c3nc(Cl)c4c5c(sc4n3)CC(C)CC5)c(=O)oc2c1 (centres undefined) | -12.7%
33 | CCCCN1CC(c2nc3ccccc3n2CCCCOc2ccc(C)cc2C)CC1=O (centres undefined) | -105% (active)
34 | CN(Cc1ccccc1)C(=O)CCS(=O)(=O)c1cc(Br)cc2c1N(C(=O)C1CC1)CC2 | -14.4%
35 | Cc1c(NC(=O)c2c([N+](=O)[O-])cnn2C)c(=O)n(-c2ccccc2)n1C | 7.76%
36 | O=C(Nc1ccc(F)cc1)Nc1nnc([C@H]2C[C@H](O)[C@@H](CO)O2)s1 | 30.2%
37 | Cc1ccc(OCC(=O)OCc2cc(=O)n3nc(C4CC4)sc3n2)cc1 | -34%
38 | COc1ccccc1-c1noc(CSc2nc(C)cc(=O)[nH]2)n1 | -61.9% (active)
39 | COCCN1C2=C(COC(C)(C)C2)C(=S)NC1c1ccccc1 (centres undefined) | 5.54%
40 | Cc1ccc(Cn2c(CCCNC(=O)C3CCCCC3)nc3ccccc32)cc1 | -11.7%
41 | COc1ccc(CC(=O)Nc2ccc(-c3nnc(-c4ccc(C)cc4)o3)cc2)cc1 | -63.2% (active)
42 | COc1ccc(NC(=O)C[C@H]2C(=O)N(CCc3ccccc3)C[C@@H]2C)cc1 | 5.53%
43 | O=C1c2cccc3c([N+](=O)[O-])ccc(c23)C(=O)N1CC1CCCO1 (centres undefined) | -82.1% (active)
44 | CCOc1cccc(=NC2CCCCC2)c2c(C)[nH]c(C)c12 | -110% (active)
